Data from PubChem BioAssay AID1159580 (chemical genetic matrix, 2015).
Among all 5,500 compounds or so, about 2,000 (36%) were called active. Another 18% or so got no clear call; they are omitted. No stated cut-off is given here; in the data, active means normalized growth mostly below about 0.91 (no sharp cut-off); inconclusive means no clear call, values can overlap the other calls; inactive means mostly above about 0.92. The list shows a part of the results.

Test: chemical genetic growth profiling, strain panel (AID 1159580);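 further: tested at 20 µM; growth read once vehicle control cultures reached saturation at 30 °C; 1 = growth at the plate median or of vehicle wells; lower values mean less growth of the strain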
Conditions: S. cerevisiae deletion strains, growth OD

Measured: normalized growth

CCCCCCCCCCCCCCCC(=O)OC1C(SC)OC(C(NC(=O)C2CC(CCC)CN2C)C(C)Cl)C(O)C1O (configuration not stated)
inactive: locus YAL021C, strain ccr4, active compounds read low 0.958 | locus YAL026C, strain drs2, active compounds read low 0.976 | locus YAL030W, strain snc1, active compounds read low 0.989 | locus YBL061C, strain skt5, active compounds read low 0.963 | locus YBR009C, strain hhf1, active compounds read low 0.977 | locus YBR023C, strain chs3, active compounds read low 0.984 | locus YBR171W, strain sec66, active compounds read low 0.961 | locus YBR231C, strain swc5, active compounds read low 0.979 | locus YBR279W, strain paf1, active compounds read low 0.981 | locus YCL011C, strain gbp2, active compounds read low 0.978 | locus YCL016C, strain dcc1, active compounds read low 0.982 | locus YCL061C, strain MRC1, active compounds read low 0.98 | locus YCL069W, strain vba3, active compounds read low 0.985 | locus YCR088W, strain abp1, active compounds read low 0.972 | locus YDL005C, strain med2, active compounds read low 0.968 | locus YDL040C, strain nat1, active compounds read low 0.979 | locus YDR001C, strain nth1, active compounds read low 0.974 | locus YDR069C, strain doa4, active compounds read low 0.975 | locus YDR137W, strain rgp1, active compounds read low 1 | locus YDR159W, strain sac3, active compounds read low 0.958 | locus YDR195W, strain ref2 0.964 | locus YDR297W, strain sur2, active compounds read low 0.976 | locus YDR334W, strain swr1, active compounds read low 0.973 | locus YDR335W, strain msn5, active compounds read low 0.978 | locus YDR392W, strain spt3, active compounds read low 0.96 | locus YEL003W, strain gim4, active compounds read low 0.98 | locus YEL037C, strain rad23, active compounds read low 0.979 | locus YEL061C, strain CIN8 (second series), active compounds read low 0.985 | locus YER015W, strain faa2, active compounds read low 0.972 | locus YER016W, strain bim1, active compounds read low 0.976 | locus YER111C, strain swi4, active compounds read low 0.964 | locus YER155C, strain BEM2 (second series), active compounds read low 0.968 | locus YFR010W, strain ubp6, active compounds read low 0.961 | locus YGL167C, strain pmr1, active compounds read low 0.972 | locus YGL173C, strain kem1, active compounds read low 0.975 | locus YGL227W, strain vid30, active compounds read low 0.963 | locus YGL240W, strain doc1, active compounds read low 0.983 | locus YGL253W, strain hxk2, active compounds read low 0.978 | locus YHR013C, strain ard1, active compounds read low 0.98 | locus YHR027C, strain rpn1, active compounds read low 0.985 | locus YHR142W, strain chs7, active compounds read low 0.97 | locus YJL092W, strain hpr5, active compounds read low 0.967 | locus YJL095W, strain BCK1 (second series), active compounds read low 0.99 | locus YJL115W, strain asf1, active compounds read low 0.974 | locus YJL129C, strain trk1, active compounds read low 0.983 | locus YJL154C, strain vps35, active compounds read low 0.963 | locus YJL164C, strain tpk1, active compounds read low 0.986 | locus YJL166W, strain qcr8, active compounds read low 0.988 | locus YJL187C, strain SWE1, active compounds read low 0.982 | locus YKL160W, strain elf1, active compounds read low 0.988 | locus YKR026C, strain gcn3, active compounds read low 0.973 | locus YKR091W, strain srl3, active compounds read low 0.985 | locus YLL001W, strain dnm1, active compounds read low 0.99 | locus YLL026W, active compounds read low 0.974 | locus YLL041C, strain sdh2, active compounds read low 0.978 | locus YLR027C, strain aat2, active compounds read low 0.976 | locus YLR221C, strain rsa3, active compounds read low 0.976 | locus YLR258W, strain gsy2, active compounds read low 0.984 | locus YLR262C, strain YPT6 (second series), active compounds read low 1.02 | locus YLR320W, strain mms22, active compounds read low 0.964 | locus YLR342W, strain FKS1, active compounds read low 0.966 | locus YLR357W, strain rsc2, active compounds read low 0.95 | locus YLR370C, strain arc18, active compounds read low 0.977 | locus YLR384C, strain iki3, active compounds read low 0.955 | locus YML120C, strain ndi1, active compounds read low 0.989 | locus YMR058W, strain fet3, active compounds read low 0.977 | locus YMR125W, strain sto1, active compounds read low 0.971 | locus YMR129W, active compounds read low 0.977 | locus YMR205C, strain PFK2, active compounds read low 0.972 | locus YMR231W, strain pep5, active compounds read low 0.959 | locus YNL071W, strain lat1, active compounds read low 0.993 | locus YNL209W, strain ssb2, active compounds read low 0.985 | locus YNL248C, strain rpa49, active compounds read low 0.979 | locus YNL322C, strain KRE1 (second series), active compounds read low 0.969 | locus YNR049C, strain mso1, active compounds read low 0.972 | locus YOR001W, strain rrp6, active compounds read low 0.981 | locus YOR070C, strain gyp1, active compounds read low 0.972 | locus YOR080W, strain dia2, active compounds read low 0.98 | locus YOR083W, strain WHI5, active compounds read low 0.988 | locus YOR106W, strain vam3, active compounds read low 0.973 | locus YOR265W, strain rbl2, active compounds read low 0.986 | locus YOR270C, strain vph1, active compounds read low 0.998 | locus YOR290C, strain snf2, active compounds read low 0.974 | locus YPL051W, strain arl3, active compounds read low 0.972 | locus YPL078C, strain atp4, active compounds read low 0.976 | locus YPL106C, strain sse1, active compounds read low 0.979 | locus YPL240C, strain hsp82, active compounds read low 0.976
